# Reference: PubChem BioAssay (NCI)
# This is part of a sample that, as a whole, favours compounds with a hit. Of some 83,000 tested, about 20% had one in any assay.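 96-well plates, one dose, 48 hours. Percent growth reported; active if below 10.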 A number with no mark means an inactive call. Calls of active or inactive are those of the source.
# Assays:
# Assay in all cases: NCI-60 one-dose screen, 48 h (100 = growth as untreated, 0 = no growth, -100 = all killed)
# Conditions in all cases: 10 µM unless noted
# [1] = test system: NCI-H23 lung
# [2] = test system: NCI-H322M lung
# [3] = test system: HOP-62 NSCLC
# [4] = test system: NCI-H460 lung
# [5] = test system: HOP-92 NSCLC
# [6] = test system: NCI-H522 lung
# [7] = test system: A549/ATCC NSCLC
# [8] = test system: 786-0 renal
# [9] = test system: COLO 205 colon
# [10] = test system: DU-145 prostate
Structure (SMILES),growth [1],growth [2],growth [3],growth [4],growth [5],growth [6],growth [7],growth [8],growth [9],growth [10]
O=C(Nc1ccc(N2CCNCC2)cn1)c1[nH]ncc1Nc1ncnc2sccc12,18.4%,59.1%,73%,43.1%,52.5%,-3.84% (active),4.12% (active),-43.6% (active),29%,41.9%
CCOC(=O)c1c(C=O)nc2ccccc2c1/C=C/c1ccc(Cl)cc1,100%,99.8%,103%,100%,92.8%,78.8%,96.4%,106%,119%,96.3%
Nc1nonc1-n1nncc1-c1cccnc1,102%,101%,110%,111%,99.8%,112%,94.7%,104%,114%,112%
CCOC(=O)C(CC(=O)O)=C(C(=O)OCC)C(=O)OCC,105%,114%,104%,107%,89.5%,114%,101%,115%,121%,109%
COc1cccc(/C=C/C(=O)c2c(C)nc3ccccc3c2/C=C/c2ccccc2)c1OC,31.2%,45.3%,55.2%,2.78% (active),60.7%,3.88% (active),30.9%,42.4%,56.3%,4.24% (active)
COc1ccc(CCN2CCC(CN(C)Cc3cnn(-c4ccccc4)c3)CC2)cc1,31.9%,46.4%,30%,3.48% (active),37.3%,43.7%,4.78% (active),25.6%,30.1%,28.6%
O=C1c2cc(Br)ccc2Oc2cc([N+](=O)[O-])ccc2N1c1ccc(I)cc1F,93%,103%,102%,102%,101%,96.2%,82%,104%,123%,105%
Nc1ccc(-c2nn3c(CCC(=O)c4nc5ncccc5[nH]4)nnc3s2)c(O)c1,83.1%,87.5%,85.7%,93.4%,85.4%,81.2%,89.6%,99.2%,99.6%,96.5%
N#C/C(=C1\SC(=O)CN1c1ccccc1)c1nc2ccccc2s1,75.8%,102%,94.4%,97.1%,102%,80.5%,97%,102%,103%,99.7%
O=C(CSc1ncccc1C(=O)O)Nc1ccc(Oc2ccccc2)cc1,104%,99%,93.8%,102%,102%,105%,98%,99.8%,108%,110%
CCCCOCc1cc(CN2CCN(C)CC2)c(O)c2ncccc12,60%,53.9%,32.9%,21.9%,57.9%,24.9%,35.9%,38.1%,85.4%,63.9%
COc1cc(C2C(C#N)=C(N)OC3=C2C(=O)c2ccccc2C3=O)cc(OC)c1O (stereo not given),32.5%,47.7%,34.2%,12.7%,43.7%,-10.1% (active),52.3%,35.4%,44.6%,17.8%
CN1C(=O)N(C)C2(c3ccccc3)OC(=S)NC12c1ccccc1 (stereo not given),99.3%,92%,90.1%,112%,101%,90.4%,87.5%,96.2%,107%,94.4%
